Experimental findings from PubChem BioAssay (Tox21) are described below.

A number with no mark means an inactive call. Records with an inconclusive call do not appear. Active and inactive are the calls of the source. Unless noted, the call rests on the fitted dose curve; in most records, active means well fitted curve in the direction sought with a large enough effect in the repeat runs; inconclusive means weak or mixed curves; inactive means no such curve, though single readings can be large; an effect the other way counts as inactive or inconclusive.

The nature of assay [1]: qHTS assay to test for compound auto fluorescence at 535 nm (green) in HEK293 cells (AID 720680).
Assay [2] is described as follows: qHTS assay to test for compound auto fluorescence at 460 nm (blue) in HEK293 cell free culture (AID 720681). Put shortly: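 Blue fluorescence (Ex 405/Em 460 nm, triamterene-equivalent) was read immediately after pin transfer of compound or DMSO into medium (DMEM, 10% FBS) without cells.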
Assay [3] is described as follows: qHTS assay to test for compound auto fluorescence at 535 nm (green) in HEK293 cell free culture (AID 720682). Put shortly:
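Green-label autofluorescence (485 nm excitation, 535 nm emission) measured on compound added to cell-free culture medium (DMEM, 10% FBS). Output is expressed relative to fluorescein.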

The nature of assay [4]: qHTS assay to test for compound auto fluorescence at 590 nm (red) in HEK293 cell free culture (AID 720683). Put shortly:
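Red-channel autofluorescence of compounds in culture medium (DMEM, 10% FBS), no cells, measured at 540/590 nm. Rose Bengal sodium is the reference fluorophore for equivalence.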

A short description of assay [5]: qHTS assay to test for compound auto fluorescence at 590 nm (red) in HepG2 cell free culture (AID 720684). Put shortly: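 Cell-free; medium MEM + 10% FBS; compound or DMSO added by pintool; read Ex 540/Em 590 nm; Rose Bengal sodium as red reference fluorophore.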
Assay [6] can be described thus: qHTS assay to test for compound auto fluorescence at 460 nm (blue) in HepG2 cell free culture (AID 720685). Put shortly: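 Cell-free plates of MEM plus 10% FBS received 23 nL compound or DMSO vehicle; blue-channel (405/460 nm) intensity scored against triamterene as reference fluorophore.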
Assay [7] can be described thus: qHTS assay to test for compound auto fluorescence at 535 nm (green) in HepG2 cell free culture (AID 720686).
Assay [8] in a line: qHTS assay to test for compound auto fluorescence at 460 nm (blue) in HepG2 cells (AID 720687). Put shortly:
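Blue-channel autofluorescence (Ex/Em 405/460 nm, triamterene-equivalent) was measured after 1 hr compound exposure at 37 C, 5% CO2. Cells were HepG2, plated overnight at 37 C in MEM plus 10% FBS.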

Assay [9] concerns the target Glucocorticoid receptor (Homo sapiens) (UniProt P04150). The assay can be described thus: qHTS assay to identify small molecule agonists of the glucocorticoid receptor (GR) signaling pathway (AID 720691; active means well fitted activation curve with a large enough effect in the signal ratio in the repeat runs, not every such curve was filed as active; the % refers to the signal ratio). Put shortly:
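Steps: seed GR-bla HeLa cells, incubate 4 h at 37 C/5% CO2; pin-transfer DMSO-dissolved compounds; incubate 18 h at 37 C; add LiveBLAzer B/G FRET substrate; after 2 h at room temperature, measure fluorescence.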

For assay [10] the target is unchanged. The assay can be described thus: qHTS assay to identify small molecule antagonists of the glucocorticoid receptor (GR) signaling pathway (AID 720692; active means well fitted inhibition curve with a large enough effect in the signal ratio in the repeat runs, not every such curve was filed as active; the % refers to the signal ratio; further: potency means the concentration at half of the fitted maximal effect). Put shortly: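 Antagonism was scored as loss of dexamethasone-driven (5 nM final) reporter signal in HeLa cells bearing a glucocorticoid response element–beta-lactamase construct, after 18 h compound exposure at 37 C and 2 h FRET substrate loading.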

A short description of assay [11]: qHTS assay to identify small molecule antagonists of the glucocorticoid receptor (GR) signaling pathway - cell viability counter screen (AID 720693). Further: nearly all actives have a fitted effect of over 55% in size.
The nature of assay [12]: qHTS assay for identifying genotoxic compounds that show differential cytotoxicity against isogenic chicken DT40 cell lines with known DNA damage response pathways - Rev3 mutant cell line (AID 743014). Further: nearly all actives have a fitted effect of over 55% in size.
The nature of assay [13]: qHTS assay for identifying genotoxic compounds that show differential cytotoxicity against isogenic chicken DT40 cell lines with known DNA damage response pathways - Rad54/Ku70 mutant cell line (AID 743015). Further: nearly all actives have a fitted effect of over 60% in size.
Assay [14] is described as follows: qHTS assay to identify small molecule antagonists of the androgen receptor (AR) signaling pathway - cell viability counter screen (AID 743033; further: nearly all actives have a fitted effect of over 45% in size).
Assay [15] is described as follows: qHTS assay to identify small molecule antagonists of the androgen receptor (AR) signaling pathway using the MDA cell line - cell viability counter screen (AID 743041; further: nearly all actives have a fitted effect of over 45% in size). Put shortly:
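Viability read by CellTiter-Fluor fluorescence in the same wells as the antagonist screen, added after 15.5 h of a 16 h, 37C exposure. Human breast carcinoma MDA-kb2 AR-luc cells, compounds co-dosed with agonist R1881.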

A short description of assay [16]: qHTS assay for identifying genotoxic compounds that show differential cytotoxicity against isogenic chicken DT40 cell lines with known DNA damage response pathways - wild type cell line (AID 743012). Further: nearly all actives have a fitted effect of over 60% in size. Put shortly:
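Cytotoxicity in repair-proficient parental chicken DT40 cells serves as the comparator for Rad54/Ku70- and Rev3-deficient lines. Cells were exposed to compounds for 40 h at 37 C/5% CO2, and ATP-based luminescence (CellTiter-Glo) measured viability.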

In assay [17] the target is Androgen receptor (Homo sapiens) (UniProt P10275). Description: qHTS assay to identify small molecule antagonists of the androgen receptor (AR) signaling pathway (AID 743035; active means well fitted inhibition curve with a large enough effect in the signal ratio in the repeat runs, not every such curve was filed as active; the % refers to the signal ratio). Put shortly:
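Steps: seed AR-UAS-bla GripTite HEK293 cells, incubate 4 h at 37C; pin in test compound, then add agonist R1881; incubate 16 h at 37C; add LiveBLAzer B/G FRET substrate, 2 h at room temperature; read fluorescence.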

Assay [18] has the same target. Description: qHTS assay to identify small molecule agonists of the androgen receptor (AR) signaling pathway (AID 743036; active means well fitted activation curve with a large enough effect in the signal ratio in the repeat runs, with a control signal flat, not every such curve was filed as active; the % refers to the signal ratio). Put shortly:
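AR-UAS-bla HEK293 cells, plated 4 h before dosing, were treated with compound for 16 h at 37C. beta-Lactamase reporter read after 2 h with LiveBLAzer B/G FRET substrate at room temperature.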

For assay [19] the target is unchanged. The assay can be described thus: qHTS assay to identify small molecule agonists of the androgen receptor (AR) signaling pathway using the MDA cell line (AID 743040; further: nearly all actives have a fitted effect of over 20% in size). The note with it: MDA-kb2 AR-luc cells, MMTV luciferase, 16 h, stronger effect = higher value. Put shortly:
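Luciferase agonist assay: 16 h compound exposure at 37C without CO2 in MDA-kb2 AR-luc cells, whose MMTV promoter responds to both AR and GR. Luminescence measured after 30 min room-temperature incubation with ONE-Glo.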

Assay [20] has the same target. The assay can be described thus: qHTS assay to identify small molecule antagonists of the androgen receptor (AR) signaling pathway using the MDA cell line (AID 743042; further: nearly all actives have a fitted effect of over 55% in size). Put shortly:
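Antagonist mode: compounds plus R1881 agonist added to MDA-kb2 AR-luc cells, incubated 16 h at 37C. Luciferase reporter luminescence quantified, with multiplexed CellTiter-Fluor readout for cell viability.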
On the % scale 0 is the no-effect control and ±100 the full control effect.

Glucocorticoid receptor (Homo sapiens), sequence (P04150 whole entry, looked up): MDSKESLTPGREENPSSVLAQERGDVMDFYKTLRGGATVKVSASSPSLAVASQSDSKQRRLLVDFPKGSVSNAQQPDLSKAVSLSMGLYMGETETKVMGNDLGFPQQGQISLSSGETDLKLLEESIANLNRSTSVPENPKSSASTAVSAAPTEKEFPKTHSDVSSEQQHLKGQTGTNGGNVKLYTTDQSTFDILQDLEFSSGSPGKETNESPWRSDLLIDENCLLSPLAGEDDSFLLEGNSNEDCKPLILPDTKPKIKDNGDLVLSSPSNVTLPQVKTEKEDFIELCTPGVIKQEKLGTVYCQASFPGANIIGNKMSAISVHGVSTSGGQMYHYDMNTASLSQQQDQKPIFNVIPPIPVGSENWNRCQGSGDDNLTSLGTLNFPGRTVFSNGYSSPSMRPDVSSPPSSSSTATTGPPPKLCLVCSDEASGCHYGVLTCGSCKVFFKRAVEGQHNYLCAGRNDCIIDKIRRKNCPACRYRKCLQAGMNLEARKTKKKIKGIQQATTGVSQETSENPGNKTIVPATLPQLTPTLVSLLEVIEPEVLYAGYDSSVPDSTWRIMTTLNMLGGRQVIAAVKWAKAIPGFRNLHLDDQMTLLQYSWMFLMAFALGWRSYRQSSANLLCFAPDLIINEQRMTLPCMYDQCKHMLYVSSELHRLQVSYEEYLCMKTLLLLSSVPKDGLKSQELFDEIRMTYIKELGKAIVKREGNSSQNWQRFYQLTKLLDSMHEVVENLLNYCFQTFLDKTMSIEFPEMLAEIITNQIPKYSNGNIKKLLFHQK
Androgen receptor (Homo sapiens), sequence (P10275 whole entry, looked up): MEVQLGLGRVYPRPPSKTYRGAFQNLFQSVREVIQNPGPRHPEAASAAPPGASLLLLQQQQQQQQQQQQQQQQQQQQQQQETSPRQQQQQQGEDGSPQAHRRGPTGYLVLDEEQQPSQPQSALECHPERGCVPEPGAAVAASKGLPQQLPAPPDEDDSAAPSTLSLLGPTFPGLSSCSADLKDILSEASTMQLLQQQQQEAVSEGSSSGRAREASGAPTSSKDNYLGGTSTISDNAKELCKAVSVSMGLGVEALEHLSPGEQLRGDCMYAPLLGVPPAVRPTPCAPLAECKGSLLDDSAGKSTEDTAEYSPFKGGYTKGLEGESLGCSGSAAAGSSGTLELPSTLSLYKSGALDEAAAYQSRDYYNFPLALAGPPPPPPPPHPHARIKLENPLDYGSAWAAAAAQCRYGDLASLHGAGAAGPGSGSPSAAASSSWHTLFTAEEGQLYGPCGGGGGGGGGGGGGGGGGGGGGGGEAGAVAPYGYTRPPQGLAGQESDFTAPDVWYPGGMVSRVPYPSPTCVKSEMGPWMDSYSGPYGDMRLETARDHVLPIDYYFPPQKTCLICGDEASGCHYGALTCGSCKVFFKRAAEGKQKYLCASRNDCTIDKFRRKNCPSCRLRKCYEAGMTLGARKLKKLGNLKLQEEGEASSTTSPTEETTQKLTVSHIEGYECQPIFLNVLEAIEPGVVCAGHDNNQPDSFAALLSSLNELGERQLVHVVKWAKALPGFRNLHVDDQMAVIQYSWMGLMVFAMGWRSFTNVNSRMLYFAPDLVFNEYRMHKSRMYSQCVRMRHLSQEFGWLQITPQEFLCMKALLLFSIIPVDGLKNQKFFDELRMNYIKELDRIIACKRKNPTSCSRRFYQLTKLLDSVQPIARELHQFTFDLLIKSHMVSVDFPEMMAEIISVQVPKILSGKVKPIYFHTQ

Take `C[n+]1ccn(CCO)c1`: the compound was called inactive in assay [1], in [3], in assay [4], in assay [5], in [7] and in assay [9]. The Potency result in assay [2], in assay [6], in [8], in assay [10], in [11] and in assay [12] was “inactive” throughout. The Potency entry in assay [13], in assay [14] and in assay [15] was “inactive” each time.

With `COC(=O)/C=C\C(=O)OC`, the result in assay [1], in assay [3], in assay [4], in assay [5], in assay [7] and in assay [9] was inactive. Further, the Potency result in assay [2], in [6], in assay [8], in assay [11], in assay [16] and in assay [12] was “inactive” throughout. Moreover, the Potency entry in [13], in [14] and in [15] was “inactive” each time.

As for `Cc1ncc(CO)c(CO)c1O`, the compound was called inactive in assay [1], in assay [3], in assay [4], in assay [5] and in assay [7]. The Potency entry in [2], in assay [6], in [8], in [11], in [16] and in [12] was “inactive” throughout. The Potency result in assay [13], in assay [14] and in assay [15] was “inactive” in each case.

In the case of `COc1c(Cl)ccc(Cl)c1C(=O)O`, the result in [1], in assay [3], in assay [4], in assay [5] and in assay [7] was inactive. Besides, the Potency result in assay [2], in [6], in assay [8], in [11], in [16] and in assay [12] was “inactive” throughout. Further, the Potency entry in assay [13] and in assay [15] was “inactive” throughout.

As to `CCc1cccc(CC)c1N`, the outcome in assay [1], in [3], in [4], in assay [5] and in [9] was inactive. Further, the Potency result in assay [2], in [6], in assay [8], in [10], in [11] and in assay [12] was “inactive” each time. Moreover, the Potency result in assay [13], in assay [14], in assay [17], in assay [18], in [15] and in [20] was “inactive” throughout. Moreover, the activity change is 0.738% in [19] (at 70.3 µM (top of the series)) and 0.21% in assay [19] (at 95 µM (top of the series)).

Regarding `C=CC(=O)NCOCCCC`, the result in assay [1], in [3], in assay [4], in assay [5] and in assay [9] was inactive. Further, the Potency result in [2], in [6], in assay [8], in assay [10], in [11] and in assay [12] was “inactive” in each case. The Potency result in assay [13] was “inactive”.

Consider `Cc1ccc(Cl)cc1`, for which the compound was classed as inactive in [1], in [3], in assay [4], in assay [5], in assay [7] and in assay [9]. The Potency entry in assay [6], in [8], in assay [10], in assay [11], in assay [16] and in [12] was “inactive” throughout. Also, the Potency entry in assay [13] and in assay [14] was “inactive” each time.

As to `COc1cc(NC(=O)CC(C)=O)c(OC)cc1Cl`, the call in assay [1], in [3], in assay [4], in assay [5] and in assay [9] was inactive. The Potency result in [2], in assay [6], in assay [8], in assay [11], in assay [16] and in assay [12] was “inactive” throughout. In addition, the Potency entry in [13] is “inactive”. Further, the Potency in assay [10] is 54.9 µM (active).

As to `CCOC(=O)CC(=O)OCC`, the result in assay [1], in assay [3], in assay [4], in [5] and in assay [9] was inactive. In addition, the Potency result in assay [2], in assay [6], in [8], in assay [10], in [11] and in assay [16] was “inactive” each time. Besides, the Potency result in assay [12], in [13], in assay [14] and in assay [15] was “inactive” throughout.
